Consider 9 compounds from PubChem BioAssay (NCATS).

Results filed as inconclusive are left out. Where a call stands in place of a potency, no number is given. The source made the active and inactive calls. Calls follow the shape of the dose curve; as a rule, active = well fitted inhibition curve with a large enough effect; inconclusive = small, poorly fitted or top-dose-only effect; inactive = no such curve, though single readings can be large or run the other way.

The target in this test is Retinaldehyde dehydrogenase 3 (Homo sapiens) (UniProt P47895). The test is described as follows: qHTS for Inhibitors of the Aldehyde Dehydrogenase Family (ALDH1A3) Primary screen (AID 2061315). Particulars: ALDH inhibition qHTS; series mostly up to 56 µM.
In the case of `CC1=CC2/C=C(\C)CCC(O)C(O)/C=C/C(=O)C23C(=O)NC(CC(C)C)C3C1C` (centres undefined), the Potency entry was “inactive”.
For the compound `O=C1C[C@@H]2OCC=C3CN4CC[C@]56c7ccccc7N1[C@H]5[C@H]2[C@H]3C[C@H]46`, the Potency result was “inactive”.
For the compound `C[C@]12CC[C@H](O)C[C@@H]1CC[C@@H]1[C@@H]2CC[C@]2(C)C(=O)CC[C@@H]12`, the Potency result was “inactive”.
Under `CCNC(=O)C[C@@H]1N=C(c2ccc(Cl)cc2)c2cc(OC)ccc2-n2c(C)nnc21` stands “inactive”; under `CCN1CC2(COC)C3[C@@H](OC)C4C1C3(C1C[C@]3(O)[C@H](OC(=O)c5ccccc5)C1[C@]4(OC(C)=O)[C@@H](O)[C@@H]3OC)[C@H](OC)C[C@H]2O` (some centres undefined), “inactive”.
In the case of `C/C=C(\C)C(=O)OC1C(C)OC(OC2C(C)OC(OC3CCC4(C)C(=CCC5C4CCC4(C)C(C(C)OC6OC(COC7OC(CO)C(O)C(O)C7O)C(O)C(O)C6O)CCC54O)C3)CC2OC)C(O)C1OC` (centres undefined), the Potency result is “inactive”.
Take `Cc1ccc(Cn2nc(C(=O)N[C@@H]3C(C)(C)[C@@H]4CC[C@@]3(C)C4)cc2-c2ccc(Cl)c(C)c2)cc1`: the Potency entry is “inactive”.
Under `C/C=C(\C)C(=O)OC1CC2C(CC=C3CC(OC4CC(OC)C(OC5CC(OC)C(OC6CC(OC)C(OC7CC(OC)C(O)C(C)O7)C(C)O6)C(C)O5)C(C)O4)CCC32C)C2(O)CCC(C(C)=O)C12C` (centres undefined) stands “inactive”; under `COC(=O)N1CCN(C(=O)Cc2ccc(Cl)c(Cl)c2)[C@@H](CN2CCCC2)C1`, “inactive”.
